Laboratory results published in PubChem BioAssay (NCATS).
Results filed as inconclusive are left out. A number with no mark means an inactive call. Calls of active or inactive are those of the source. Calls come from the whole dose curve; as a rule, active = well fitted inhibition curve with a large enough effect; inconclusive = small, poorly fitted or top-dose-only effect; inactive = flat fitted curve, though single readings scatter.

Test: qHTS for Inhibitors of Plasmodium falciparum (7G8) proliferation (AID 504316); note: nearly all actives have a fitted effect of over 65% in size;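 for activity change, negative = inhibition: 0% = DMSO vehicle and -100% = 0.29 µM artemisinin full kill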
Details: P. falciparum 7G8 in erythrocytes, SYBR Green DNA, 72 h; series mostly up to 6.7 µM; activity change, negative = inhibition: at the top concentration
Excerpt: Plasmodium falciparum is a virulent malarial parasite that kills 1-2 million people worldwide each year. Malaria not only inflicts tremendous suffering and morbidity on the human population, but has dramatically influenced the course of civilization with profound sociological and economic implications (Shah, S. 2010). Transmitted by mosquitoes, the sporozoite form of the parasite enters the blood stream to infect hepatocytes, where they become merozoites that infect red blood cells (erythrocytes). Within erythrocytes, merozoites begin a […] cycle of growth and division, after which the parasite is released to infect new red blood cells. Gametocytes, which form within erythrocytes as well, circulate in the bloodstream and are ingested by the mosquito, thereby completing the life cycle (see CDC website). To profile malarial lines for differential chemical responses and to identify inhibitors of malarial growth, an assay that measures P. falciparum growth and replication within erythrocytes was employed. This assay uses a DNA binding fluorescent dye (SYBR Green) to detect parasite DNA following cell lysis. Because mature erythrocytes lack DNA, only Plasmodium-derived DNA is detected. The P. falciparum line cp250, derived from a malarial isolate from Cambodia, (Mu, J., et al. 2010) was added to the panel of lines, Dd2, HB3, 7G8 and GB4 in this study. Laboratory of Assay Development and Screening Technology [ADST] and NIH Chemical Genomics Center [NCGC] Boston University, Chemistry Department, Center for Chemical Methodology and Library Development [CMLD-BU] NIH National Institute of Allergy and Infectious Diseases [NIAID]
ADST Assay Protocol Summary: The 1536-well SYBR Green viability assay was based on the method of Bennett et al (2004) and described previously in 1536-well format (Yuan J., et al. 2009). For screening 3 ul culture medium was dispensed into 1536 well black clear bottom plates (Aurora Biotechnologies) using a Multidrop Combi (Thermo Fisher Scientific Inc.), 23 nL compounds in DMSO were added by a pin transfer (Cleveland, P.H. and Koutz, P.J, 2005) using a pin tool-based delivery system (Kalypsys), and 5 ul of erythrocytes infected with P. falciparum one of five lines (cp250, Dd2, HB3, 7G8 or GB4, 0.3% parasitemia, 2.5% hematocrit final concentration) were added. The plates were incubated at 37C in a humidified incubator in 5% CO2 for 72 h, and 2 ul lysis buffer (20 mM Tris HCl, 10 mM EDTA, 0.16% saponin, 1.6% triton X, 10X SYBR Green I (supplied as 10,000X final concentration by Invitrogen) was added to each well. The plates were mixed for 25 sec with gentle shaking and incubated overnight at room temperature in the dark. The following morning, fluorescence intensity at 485(14) nm excitation and 535(25) nm emission wavelengths was measured on an EnVision (Perkin Elmer) plate reader. Plate reads were normalized relative to the control inhibitor (0.29 uM artemisinin) and vehicle (DMSO) wells present on each plate and then corrected by an algorithm using vehicle-only control plates at the beginning and end of the compound plate stack. References Shah, S. (2010). The Fever: how malaria has ruled humankind for 500,000 years. New York, Sarah Crichton Books. CDC web site, http://www.cdc.gov/malaria/about/biology/index.html Mu, J., Myers, R.A., Jiang, H., Liu, S., Ricklefs, S., Waisberg, M., Chotivanich, K., Wilairatana, P., Krudsood, S., White, N.J., et Plasmodium falciparum genome-wide scans for positive selection, recombination hot spots and resistance to antimalarial drugs Nature Genetics 2010, 42, pp 268-271 Bennett TN, Paguio, M., Gligorijevic, B., Seudieu, C., Kosar, A. D., Davidson, E., and Roepe, P. D. Novel, rapid, and inexpensive cell-based quantification of antimalarial drug efficacy Antimicrobial Agents Chemother. 2004, 48(5): pp 1807-10 Yuan J, Johnson RL, Huang RL, Wichterman J, Jiang HY, Hayton K, Fidock DA, Wellems TE, Inglese J, Austin CP, Su XZ. […]
Potency is the fitted concentration of half-maximal effect.

SMILES	activity change, negative = inhibition [%]	Potency
C=CC1=C2C=C(C3CC3)N(C3CC3)C=C2C(=O)C(C)(OC(=O)c2ccco2)C1=O (stereo not given)	-4.08	–
COC(=O)N[C@@H](c1ccccc1)[C@]1(C(=O)OC)CCCC1=O	7.89	–
CCCNC(=O)N1C2=NC(C(=O)OC)=C(C(=O)OC)[C@@H]3Nc4ccccc4[C@]23C[C@H]1C(=O)OC	2.27	–
COC(=O)N1CCc2cc(OC)c(OC)cc2C1Cc1ccc(OC)cc1 (stereo not given)	-12.2	–
CCOC(=O)[C@@]1([C@@H](NC(=O)OC)c2cccc(F)c2)CCCC1=O	1.73	–
CCCCCCC(=O)Cc1cc(OC)c(OC)cc1C=C(C(=O)OCC)C(=O)OCC	-6.17	–
CCOC(=O)N1C2=NC(C(=O)OC)=C(C(=O)OC)[C@@H]3N(C)c4ccc(OC)cc4[C@]23C[C@H]1C(=O)OC	-14.5	–
CCOC(=O)OC[C@H]1O[C@H](c2ccccc2)C=C[C@H]1OC(=O)OCC	-4.89	–
CCN1C(=O)N(S(=O)(=O)c2ccc(C)cc2)[C@@H](c2ccccc2)C(C(=O)OC)=C1C	-11.3	–
C=C[C@@]1(C)CC[C@H](O)[C@H]2C(=O)CCC[C@H]21	-19.7	–
CC1(C)O[C@@H]2[C@@H](O1)C(c1ccccc1)(c1ccccc1)OP(=O)(O)OC2(c1ccccc1)c1ccccc1	-7.22	–
CC#CCN1c2ccccc2[C@]23C[C@@H](C(=O)OC)N(C(=O)CC(C)C)C2=NC(C(=O)OC)=C(C(=O)OC)[C@H]13	-1.31	–
C=CCN1C=C2C(=O)C(C)(OC(=O)c3cnc4ccccc4n3)C(=O)C=C2C=C1/C=C/COC (stereo not given)	4.3	–
CCOC(=O)OC[C@H]1O[C@H](C#Cc2ccccc2)C=C[C@H]1OC(=O)OCC	–	1510 nM (active)
CCOC(=O)CN1C(=O)N[C@@H](CCc2ccccc2)[C@H](C(C)=O)[C@H]1C	-5.12	–
COC(=O)[C@]1(C)C=C[C@@H](C)[C@H](c2ccccc2Br)N1C(=O)C(F)(F)F	12	–
CC1(OC(=O)C2CCCC2)C(=O)C=C2C=C(c3ccsc3)N(CCc3c[nH]c4ccccc34)C=C2C1=O (stereo not given)	-1.88	–
COC(=O)N1C(/C=C/c2ccc3c(c2)OCO3)=Cc2ccccc2C1CC(C)=O (stereo not given)	–	2690 nM (active)
CCCCc1nc2c(c3c1C[C@H](C)OC3)CN(S(=O)(=O)c1c(C)noc1C)CC2	-6.8	–
CCCCC1=CC2=CC(=O)C(C)(OC(=O)CC)C(=O)C2=CN1c1ccncc1 (stereo not given)	5.89	–

SMILES	activity change, negative = inhibition [%]	Potency
COC(=O)N1C2=C(c3ccccc3[C@@H]1CC(=O)Nc1ccc3ccc4cccc5ccc1c3c45)[C@@H]1C(=O)N(c3ccccc3)C(=O)[C@@H]1[C@H](C)C2	–	1510 nM (active)
C[C@@H](c1ccccc1)N1C(=O)[C@@H]2[C@H]3[C@H](O)[C@H](O)CC(=NNC(=O)OCc4ccccc4)[C@@H]3CC[C@H]2C1=O	-14.2	–
CCOC(=O)CN1C(=O)N[C@@H](c2cccc(C(F)(F)F)c2)[C@H](C(=O)OC)[C@H]1C	-1.74	–
CC1COc2ccccc2C1=O (stereo not given)	–	1690 nM (active)
CCCCC1=CC2=CC(=O)C(C)(OC(=O)CC)C(=O)C2=CN1c1ccc(OC)cc1 (stereo not given)	2.9	–
COC(=O)C1=C(C(=O)OC)[C@@H]2N(Cc3ccccc3)c3ccccc3[C@@]23C[C@@H](C(=O)OC)N(S(=O)(=O)c2ccc4c(c2)OCCN4C)C3=N1	–	1900 nM (active)
COC(=O)C1=C(C(=O)OC)[C@@H]2N(C)c3ccc(OC)cc3[C@@]23C[C@@H](C(=O)OC)N(S(=O)(=O)c2ccc([N+](=O)[O-])cc2)C3=N1	–	1510 nM (active)
COC(=O)[C@H]1[C@H](CCc2ccccc2)NC(=O)N(Cc2ccccc2)[C@@H]1C	-0.515	–
C=CCN1C=C2C(=O)C(C)(OC(=O)CCC(=O)OC)C(=O)C(Br)=C2C=C1c1ccc(OC)cc1 (stereo not given)	-12.1	–
CCCCC1=CC2=C(c3ccco3)C(=O)C(C)(OC(=O)c3ccc(OC)cc3)C(=O)C2=CN1CCOC (stereo not given)	-3.29	–
CCCCC1=CC2=CC(=O)C(C)(OC(=O)CC)C(=O)C2=CN1Cc1ccc2c(c1)OCO2 (stereo not given)	-3.13	–
COC(=O)C1=C(C(=O)OC)[C@@H]2N(C)c3ccc(OC)cc3[C@@]23C[C@@H](C(=O)OC)N(S(=O)(=O)c2ccc(C#N)cc2)C3=N1	–	1690 nM (active)
COC(=O)CCC(=O)OC1(C)C(=O)C2=CN(C(CO)CO)C(c3ccc(OC)cc3)=CC2=C(Br)C1=O (stereo not given)	4.39	–
CCCCCC(=O)c1cc(CC(C(=O)OC)C(=O)OC)cc2cc(OC)c(OC)cc12	-18.5	–
COC(=O)CCC(=O)OC1(C)C(=O)C2=CN(Cc3ccc(OC)cc3)C(c3ccc(OC)cc3)=CC2=C(Br)C1=O (stereo not given)	-26.1	–
CCOC(=O)CN1C(=O)N[C@@H](c2ccccc2)[C@@H](C(=O)OC)[C@H]1C	0.661	–
CCN1C(=O)N[C@H](c2ccc(Br)cc2)C(C(=O)OC)=C1C	6.41	–
COC(=O)CCC(=O)OC1(C)C(=O)C2=CN(C3CCCC3)C(c3ccc(OC)cc3)=CC2=C(Br)C1=O (stereo not given)	-21.1	–
COC(=O)[C@@H]1CC[C@H](C)[C@@H](c2ccc(C)cc2)N1C(=O)c1ccc(C=NO[C@@H](C)c2cc(-c3c(C)cc(C)cc3C)no2)cc1	–	1690 nM (active)
COC(=O)C1=C(C(=O)OC)[C@@H]2N(Cc3ccccc3)c3ccccc3[C@@]23C[C@@H](C(=O)OC)N(S(=O)(=O)c2ccc([N+](=O)[O-])cc2)C3=N1	–	1690 nM (active)
